# Hit rate of the full screen: of about 310,000 compounds, about 14,000 (4.5%) showed an effect of 50% or more. The effect is printed as a negative number. Many of the other results were omitted from the sample, so strong results are more common in it than they were.
# Target: human ether-à-go-go-related gene (hERG) potassium channel (human, UniProt Q12809)
# Assay: primary screen, population patch clamp on CHO cells stably expressing hERG; higher = less effect of the substance
# 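Further: peak tail current of the secondary pulse compared with the same well before compound.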
# human ether-à-go-go-related gene (hERG) potassium channel, sequence (Q12809 whole entry, looked up): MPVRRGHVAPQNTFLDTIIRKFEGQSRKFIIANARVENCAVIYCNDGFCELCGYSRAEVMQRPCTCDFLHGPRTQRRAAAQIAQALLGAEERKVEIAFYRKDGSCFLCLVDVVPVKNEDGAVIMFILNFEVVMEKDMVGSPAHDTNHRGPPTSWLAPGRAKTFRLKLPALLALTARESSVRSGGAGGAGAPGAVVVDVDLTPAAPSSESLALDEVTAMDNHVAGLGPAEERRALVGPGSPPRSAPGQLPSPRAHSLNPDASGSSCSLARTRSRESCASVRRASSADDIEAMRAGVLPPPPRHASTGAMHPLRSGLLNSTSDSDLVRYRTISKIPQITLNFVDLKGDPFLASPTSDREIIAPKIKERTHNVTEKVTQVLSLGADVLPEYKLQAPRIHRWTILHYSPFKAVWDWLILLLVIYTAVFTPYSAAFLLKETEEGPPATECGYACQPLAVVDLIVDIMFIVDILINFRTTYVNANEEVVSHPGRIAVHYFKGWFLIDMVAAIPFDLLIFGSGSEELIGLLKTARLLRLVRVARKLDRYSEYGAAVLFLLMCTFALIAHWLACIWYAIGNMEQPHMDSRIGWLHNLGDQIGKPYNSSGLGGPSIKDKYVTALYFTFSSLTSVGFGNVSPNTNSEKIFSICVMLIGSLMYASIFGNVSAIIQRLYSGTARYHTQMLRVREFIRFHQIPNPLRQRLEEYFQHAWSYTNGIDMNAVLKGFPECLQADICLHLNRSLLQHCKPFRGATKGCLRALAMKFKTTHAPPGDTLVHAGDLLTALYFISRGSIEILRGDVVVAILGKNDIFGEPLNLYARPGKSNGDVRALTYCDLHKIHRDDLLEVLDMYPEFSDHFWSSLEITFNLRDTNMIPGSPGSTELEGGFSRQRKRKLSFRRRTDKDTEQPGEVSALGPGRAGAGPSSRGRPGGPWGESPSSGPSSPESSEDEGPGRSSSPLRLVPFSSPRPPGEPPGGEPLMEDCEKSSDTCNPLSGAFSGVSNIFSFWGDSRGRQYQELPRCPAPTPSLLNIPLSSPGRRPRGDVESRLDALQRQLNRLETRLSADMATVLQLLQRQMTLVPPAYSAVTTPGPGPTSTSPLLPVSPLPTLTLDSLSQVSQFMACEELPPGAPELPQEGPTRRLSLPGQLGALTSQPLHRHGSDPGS
row,Compound,"hERG current change (%, negative = inhibition) at 10uM"
1,O=C(CN1CCOCC1)N/N=C/c1ccc(-c2ccc(Br)cc2)o1,-67.1%
2,CCN1C(=O)/C(=C\c2ccco2)C(C(=O)OC)=C1C,10.4%
3,Cc1ccc(-n2c(-c3ccc(Cl)cc3)c[n+]3c2CCC3)cc1.[Br-],-62.4%
4,CCCCNC(=O)N1CCCN(c2ccc(C#N)cn2)CC1,-49.8%
5,CC(=O)c1ccc(N2CCN(C(=O)c3cc(-c4ccncc4)nc4ccc(Br)cc34)CC2)cc1,-42%
6,Cc1ccc(OC(C)C(=O)Nc2ccc3c(c2)n(C)c(=O)n3C)c(C)c1 (centres unmarked),11.7%
7,Cc1cc(N2C(=O)c3ccccc3C2=O)n(C)n1,9.7%
8,Cc1ccccc1NC(=O)CSc1nnc2ccc(-c3cccnc3)nn12,-33%
9,O=C(COC(=O)/C=C/c1ccc(OC(F)F)cc1)NCCN1C(=O)CSC1=O,-60.8%
10,COc1ccccc1-n1c(SCC(=O)NCC2CCCO2)nc2c([nH]c3ccccc32)c1=O (centres unmarked),9.22%
11,O=C(c1cccnc1Nc1ccccc1F)N1CCOCC1,11.7%
12,Cc1ccc(NC(=S)N=Nc2c(O)[nH]c3ccccc23)cc1,9.41%
13,COc1ccc(C(CNC(=O)C(CCSC)NC(=O)c2ccccc2Cl)N2CCOCC2)cc1 (centres unmarked),-8.2%
14,O=S(=O)(NC1CCN(Cc2ccccc2)CC1)c1ccc(Cl)cc1,-41.3%
15,CCN(CC)CCn1c(NCc2cccc(OC)c2OC)nc2ccccc21,-47%
16,Cc1cccc(C2c3[nH]c4ccccc4c3CCN2Cc2cccn2-c2ncccn2)c1 (centres unmarked),-77.8%
17,CC1CC(C)CN(CCCNC(=O)CCC(=O)N2CC(C)Oc3ccccc32)C1 (centres unmarked),-32.2%
18,O=C(C1CCCN1S(=O)(=O)c1cccc2cccnc12)N1CCc2ccccc2C1 (centres unmarked),-57.5%
19,O=C(/C=C/c1ccc(-c2ccccc2[N+](=O)[O-])o1)c1ccccc1,18.4%
20,CCn1c(CCn2ccnc2C)n[nH]c1=S,-1.48%
21,CC1CCCN(C(=O)Cn2nnc(-c3ccccc3F)n2)C1 (centres unmarked),13.8%
22,COc1ccc(NC(=S)N2CCN(C(=O)C3CCCO3)CC2)cc1 (centres unmarked),11.8%

row,Compound,"hERG current change (%, negative = inhibition) at 10uM"
1,COCCNC(=O)/C(C#N)=C/c1cc(C)n(C2CCCCC2)c1C,-0.875%
2,COC(=O)C1=C(C(=O)OC)[C@@H]2N(C)c3ccccc3[C@@]23C[C@@H](C(=O)OC)N=C3N1,-2.81%
3,CC(C)c1csc(CN2CCN(CCc3ccccc3)C(CCO)C2)n1 (centres unmarked),-76%
4,COc1ccccc1Nc1nc(N)nc(CN2CCOCC2)n1,10.1%
5,CCOC(=O)N1CCN(Cc2nc(N)nc(Nc3ccc(C)cc3C)n2)CC1,-16.7%
6,CCOc1ccccc1NC(=O)NC1(C(=O)N2CCOCC2)CCCCC1,15.6%
7,O=C(Oc1ccc(-c2nnco2)cc1)N1CCOCC1,1.23%
8,COc1ccc(-c2cc(C(=O)NC3CCCC3)c3ccccc3n2)cc1,-21.6%
9,O=C(CCNC(=O)c1ccc([N+](=O)[O-])cc1)Nc1nccs1,1.93%
10,O=C(CSc1nnc(COc2ccccc2)o1)c1ccccc1,1.95%
11,Cc1ccc(C2(C(F)(F)F)N=C3Sc4cc(C)cc(C)c4N3C(=O)N2)cc1 (centres unmarked),-4.05%
12,CN(C)CCN(C(=O)c1ccco1)c1nc2cc3c(cc2s1)OCCO3.Cl,-32.8%
13,CSc1ccc(C(=O)C2CCCN(C)C2)cc1 (centres unmarked),-23.1%
14,COCCNC(=O)c1ccc(-n2c(SCc3cccnc3)nc3ccccc3c2=O)cc1,-8.88%
15,CC(C)=CCc1c(O)ccc2c1OC(c1ccc(O)c(O)c1)CC2=O (centres unmarked),9.78%
16,CCn1ccnc1CN1CCCC(CO)(Cc2cccc(OC)c2)C1 (centres unmarked),-17.7%
17,O=C(NC(=S)N1CCN(C/C=C/c2ccccc2)CC1)c1ccc(F)cc1,-43.7%
18,CCCCCCc1cc2cc(C(=O)NC)c(=N)oc2cc1O,-7.38%
19,COc1ccc(N2C(=O)CN=C2Nc2nc(C)cc(C)n2)cc1OC,-4.68%
20,OCCCn1c(C2CCCN2c2nc(-c3ccc(F)cc3)cs2)nc2cc(C(F)(F)F)ccc21 (centres unmarked),-21%
21,O=C(NCc1ccco1)c1csc(Nc2ccccc2Cl)n1,-63.1%
22,Cn1c(=O)[nH]c(=O)c2c1nc(SCCN1CCCCC1)n2CCCc1ccccc1,-69%

row,Compound,"hERG current change (%, negative = inhibition) at 10uM"
1,CC(=O)c1c(C)oc2ccc(NS(=O)(=O)c3ccc(F)cc3C)cc12,-13.8%
2,COc1ccc(CN2CCC(n3nccc3NC(=O)CCOc3ccccc3)CC2)cc1C,-68.7%
3,COc1ccc2c(=O)c(C(=O)O)c(-c3ccc4c(c3)OCO4)n(C)c2c1,17.2%
4,O=C(C1CCCCN1S(=O)(=O)c1ccccc1)N1CCCCC1 (centres unmarked),-1.03%
5,CC(C)Cc1ccc(CN2CCCC(NC(=O)CCN3CCCO3)C2)cc1 (centres unmarked),-43.4%
6,COc1ccc(COC(=O)CCNC(=O)c2ccc(Cl)cc2)cc1,-32.5%
7,Cc1nc2ccccc2c(=O)[nH]1,3.94%
8,Fc1ccc(CNCc2ccco2)cc1,11.5%
9,COc1cc(NC(=O)C2CCCN(c3ncnc4c3nc3n4CCCCC3)C2)cc(OC)c1OC (centres unmarked),-6.46%
10,CC(=O)C1=C(c2ccccc2)NC(=O)NC1c1ccc(O)c(Cl)c1 (centres unmarked),17.6%
11,Cc1[nH]nc2c1C1(CCOCC1)C(C#N)=C(N)O2,-56.7%
12,CC12CN3CN(C1)CC(c1ccccc1)(C3)C2=O,12.7%
13,Cn1c(O)c(C(=Nc2ccccc2)SCc2ccccc2Cl)c(=O)n(C)c1=O,21.5%
14,Cc1ccc(-n2nc3c(=O)n(C(C)C(=O)NCCCc4ccccc4)nc(C)c3c2C)cc1 (centres unmarked),-55.2%
15,OC1(c2ccc(F)cc2)CSC(=Nc2cccnc2)N1Cc1ccco1 (centres unmarked),-14.2%
16,O=C(CCCSc1nc2ccccc2[nH]1)NCc1ccccc1,-23.9%
17,O=C(NC1CCN(Cc2nnnn2CCc2ccccc2)CC1)c1ccccc1F,-3.18%
18,CCOP(=S)(OCC)C(O)CCCCCn1c(=O)c(F)cn(C2CCCO2)c1=O (centres unmarked),-2.13%
19,CC(OC(=O)c1ccc(Cl)c(S(=O)(=O)N2CCOCC2)c1)C(=O)NC1CCCCC1C (centres unmarked),-35.9%
20,Cc1cc(OCC(=O)Nc2ccc(CN3CCCCC3)cc2)ccc1Cl,-73.9%
21,N/C(=N\N=C\c1ccnc2ccccc12)SC1CC(=O)N(c2ccc(Br)cc2)C1=O (centres unmarked),0.637%
22,Cl.OCCN1CCN(CC/C=C2/c3ccccc3Sc3ccc(C(F)(F)F)cc32)CC1,-47.1%

row,Compound,"hERG current change (%, negative = inhibition) at 10uM"
1,CC1CCC(C(C)C)C(OC(=O)COC(=O)c2cccn2C)C1 (centres unmarked),16.1%
2,CCOC(=O)c1ccc(N=C(C)c2c(O)[nH]c(=O)[nH]c2=O)cc1,10.8%
3,COC(=O)c1coc(-c2ccc(C)cc2)c1C(=O)OC,1.6%
4,CCN1CCN(CCC(=O)Nc2ccccc2)CC1,8.58%
5,CCCCn1c(N)c(N(CCOC)C(=O)CSCc2c(C)noc2C)c(=O)[nH]c1=O,17.1%
6,CCc1ccc(-c2nc(CN3CCC(C(=O)N4CCN(c5ccccn5)CC4)CC3)c(C)o2)cc1,-68.5%
7,Cn1nccc1C(=O)N(CCN1CCCCC1)CC1CCCN(C2CCCC2)C1 (centres unmarked),-2.29%
8,COc1ccc(Cl)cc1NC(=O)COC(=O)C1CCCCC1,7.15%
9,C=CCNC(=O)CN1C(=O)NC(C)(c2ccc(OC)cc2)C1=O (centres unmarked),-14.2%
10,C/C=C\C=C/C(=O)Nc1cccc(C2=NOC3(C2)C[C@@H](C(N)=O)N(C(=O)COc2ccc(Cl)cc2)C3)c1 (some centres unmarked),-7.47%
11,Cc1ccccc1NC(=O)C1CCN(c2cc(-c3ccccc3)nc3ncnn23)CC1,-8.86%
12,CCCCN(C(=O)COc1ccc(C)cc1OC)c1c(N)n(CCC)c(=O)[nH]c1=O,4.7%
13,COCCN(C(=O)Cc1cccs1)C(C(=O)NC1CCCC1)c1cc(OC)c(OC)c(OC)c1 (centres unmarked),8.79%
14,COc1ccccc1NC(=O)CCS(=O)(=O)c1cc2c(cc1Cl)NC(=O)CO2,1.94%
15,Cc1cccc(NC(=S)Nc2c(C)n(C)n(-c3ccccc3)c2=O)c1C,-2.23%
16,COCCn1nnnc1C(c1ccccc1OC)N1CCN(c2ccccc2)CC1.Cl (centres unmarked),-4.6%
17,O=C(CN1C(=O)S/C(=C\c2ccc(F)cc2)C1=O)NCCCn1ccnc1,-58.9%
18,CCOC(=O)c1c(CN2CCCCC2)oc2ccc(OC)cc12,-61.6%
19,Cc1cccc(OCCCOc2cccc3cccnc23)c1C,10.4%
20,Cc1ccc(OC(C)C(=O)N2CCCc3ccccc32)cc1 (centres unmarked),-16.3%
